Data from PubChem BioAssay AID588579 (National Center for Advancing Translational Sciences (NCATS), 2011).
Where “and” joins values, the source holds several entries; their conditions need not be identical. Identical values can stand only once. Screen size: about 400,000 compounds; about 2,200 (0.55%) were called active. Where a call stands in place of a potency, no number is given. Not shown: some 1% with an inconclusive outcome. Calls follow the shape of the dose curve; as a rule, active = well fitted inhibition curve with a large enough effect; inconclusive = small, poorly fitted or top-dose-only effect, or another doubt; inactive = no such curve, though single readings can be large or run the other way. Many of the other results were omitted from the sample, so actives are more common in it than they were.

Molecular target: DNA polymerase kappa (Homo sapiens) (UniProt Q9UBT6)
Sequence (Q9UBT6 whole entry, looked up): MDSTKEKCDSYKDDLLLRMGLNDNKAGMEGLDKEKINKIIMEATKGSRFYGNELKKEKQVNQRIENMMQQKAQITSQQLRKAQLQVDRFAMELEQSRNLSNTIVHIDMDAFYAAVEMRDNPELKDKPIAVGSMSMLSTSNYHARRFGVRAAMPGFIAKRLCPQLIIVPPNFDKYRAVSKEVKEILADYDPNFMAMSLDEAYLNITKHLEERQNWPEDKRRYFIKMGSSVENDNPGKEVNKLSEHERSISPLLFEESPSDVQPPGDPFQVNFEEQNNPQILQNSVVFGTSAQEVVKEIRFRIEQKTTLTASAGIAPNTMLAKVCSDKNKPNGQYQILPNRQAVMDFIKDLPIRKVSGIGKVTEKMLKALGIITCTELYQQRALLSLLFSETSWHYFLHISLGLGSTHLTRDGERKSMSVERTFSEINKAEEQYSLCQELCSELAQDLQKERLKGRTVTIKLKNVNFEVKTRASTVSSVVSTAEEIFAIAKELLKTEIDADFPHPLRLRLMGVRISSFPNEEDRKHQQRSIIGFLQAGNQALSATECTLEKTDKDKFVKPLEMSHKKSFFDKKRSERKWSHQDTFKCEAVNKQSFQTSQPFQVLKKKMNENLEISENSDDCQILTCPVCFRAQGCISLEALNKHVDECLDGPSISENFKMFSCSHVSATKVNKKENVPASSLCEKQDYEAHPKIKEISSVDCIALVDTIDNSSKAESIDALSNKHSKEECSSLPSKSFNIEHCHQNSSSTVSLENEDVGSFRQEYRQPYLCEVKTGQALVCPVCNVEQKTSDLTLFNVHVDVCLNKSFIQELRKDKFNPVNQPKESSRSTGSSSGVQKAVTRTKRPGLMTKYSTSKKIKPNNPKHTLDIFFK
Experiment: qHTS for Inhibitors of Polymerase Kappa
Details: purified Pol kappa, fluorescent DNA synthesis assay, 10 min; series mostly up to 107 µM
Experimental: The processing and repair of DNA interstrand crosslinks (ICL) in eukaryotic cells are extremely complex, potentially involving multiple DNA repair and damage tolerance pathways, including homologous recombination, nucleotide excision repair, translesion synthesis (TLS), and cell cycle checkpoints.
To that end, in a collaboration between the Oregon Health & Science University and the NIH Chemical Genomics Center a 1536-well high-throughput screen was developed. This fluorescent screen was assayed against the NIH Molecular Libraries Small Molecule Repository (MLSMR) to discover inhibitors of Pol Kappa.
NIH Chemical Genomics Center [NCGC]
NIH Molecular Libraries Probe Centers Network [MLPCN]
Assay Submitter (PI): Stephen Lloyd, Oregon Health & Science University
Three microliters of reagents (buffer in column 3 and 4 as negative control and 10 nM Pol kappa in columns 1, 2, and 5-48) were dispensed into a 1536-well black solid-bottom plate. Compounds (23 nL) were transferred via Kalypsys pin tool equipped with 1536-pin array. The plates were then incubated for 15 min at room temperature, and 1 uL substrate (50 nM final concentration) were then added to start the reaction and kinetically read twice at 0 min and 10 min on the Viewlux reader
Potency is read from the fitted curve at half-maximal effect.

Row | Molecule | Potency | activity, negative = inhibition
1 | O=C(Nc1cc(Cl)ccc1N1CCOCC1)c1ccc(N2CCCC2=O)cc1 | inactive | 
2 | CN(Cc1ccccc1)c1ccc(/C=C/c2ccnc3ccccc23)cc1 | inactive | 
3 | FC(F)(F)c1ccccc1-c1nc(-n2ccnc2)c2ccccc2n1 | inactive | 
4 | COc1ccc(-c2c(C)c3ccc(O)c(CN4CCN(C)CC4)c3oc2=O)cc1OC | inactive | 
5 | COc1ccc(-c2nc3cnc(Oc4ccccc4)nc3n(Cc3cccs3)c2=O)cc1 | inactive | 
6 | CCN(C(=O)COC(=O)/C=C/c1nc2ccccc2s1)C1CCS(=O)(=O)C1 (stereo not given) | inactive | 
7 | CCCC[C@H]1C(=O)N(c2ccccc2)N(c2ccc(O)cc2)C1=O |  | -4.08% [at 19.4 µM] (inactive)
8 | CS(=O)c1ccc(/C=C2\C=Cc3ccccc32)cc1 (stereo not given) | inactive | 
9 | CO/N=C(\C(=O)N[C@@H]1C(=O)N2C(C(=O)O)=C(COC(C)=O)CS[C@H]12)c1csc(N)n1 (stereo in doubt) | 35.5 µM (active) and 79.4 µM (active) and 39.8 µM (active) | 
10 | CC1(C)OC2CO[C@]3(COS(N)(=O)=O)OC(C)(C)OC3C2O1 (stereo not given in full) | inactive | 
11 | CC(C)c1ccc2c(c1)c(SC(C)(C)C)c(CC(C)(C)C(=O)O)n2Cc1ccc(Cl)cc1 | 29.9 µM (active) and 79.4 µM (active) | 
12 | Brc1cccc[n+]1Cc1cccc(C[n+]2ccccc2Br)c1 | inactive | 
13 | Cc1c(CC(=O)N2CCN(C(=O)C3COc4ccccc4O3)CC2)c(=O)oc2c(O)c(O)ccc12 (stereo not given) | 7.08 µM (active) | 
14 | C[C@@H]1O[C@@H](OC[C@H]2O[C@@H](Oc3c(-c4cccc(O)c4O)oc4cc(O)cc(O)c4c3=O)[C@H](O)[C@@H](O)[C@@H]2O)[C@H](O)[C@H](O)[C@H]1O | 7.08 µM (active) | 
15 | Cc1nc(SCC(=O)N2CCN(c3ccccc3)CC2)[nH]c(=O)c1C | inactive | 
16 | COCCn1c(=O)c(CCc2ccccc2)nc2cnc(N3CCNCC3)nc21 | inactive | 
17 | O=C(c1ccc(NS(=O)(=O)c2ccc3[nH]c(=O)[nH]c3c2)cc1)N1CCCCC1 | inactive | 
18 | CC(=O)c1ccc(S(=O)(=O)N2CCC(Oc3ccc(-n4cnnn4)cc3)CC2)cc1 | inactive | 
19 | O=C1C[C@H]2C=CCc3cccc(c32)CN1Cc1ccccc1 | inactive | 
20 | OCC(O)C(O)C(O)C(O)C=Nc1ccc(/C=C/c2ccnc3ccccc23)cc1 (stereo not given) | inactive | 
21 | O=c1ccc2c(-c3ccccc3S(=O)(=O)O)c3ccc(O)c(O)c3oc-2c1O | 0.708 µM (active) | 
22 | H-EHIPA-OH | inactive | 

Row | Molecule | Potency | activity, negative = inhibition
23 | CCOCCOC(=O)C(C)Oc1ccc(Oc2ncc(C(F)(F)F)cc2Cl)cc1 (stereo not given) |  | 0.515% [at 60.1 µM] (inactive)
24 | O=c1/c(=C/c2ccc(CNS(=O)(=O)c3ccccc3)o2)sc2n1CCN=2 | inactive | 
25 | O=C(Nc1ccc2nc(SCCOc3ccccc3)sc2c1)c1ccco1 | inactive | 
26 | C=C1C([C@@]2(C)C(OC(C)=O)CC(=O)O[C@@](C)(COC(C)=O)C2CC(=O)OC)C(OC=O)C(OC(=O)C(O)C(C)CC)[C@]2(C)C(c3ccoc3)CC(=O)C12O (stereo not given in full) | inactive | 
27 | CCN1CCN(c2ccc(/C=C/c3ccnc4ccccc34)cc2)CC1 | inactive | 
28 | CCC(C)Cn1c(O)cc2nn(-c3nc4ccccc4s3)c(=O)c-2c1C (stereo not given) | 25.1 µM (active) | 
29 | CS(=O)(=O)c1ccc2c(c1)SC1=NC(=O)/C(=C/c3ccco3)C(=N)N12 | 35.5 µM (active) | 
30 | CC(=O)Nc1ccc(S(=O)(=O)NC2(C(F)(F)F)C(=O)Nc3c2c(=O)[nH]c(=O)n3Cc2ccccc2)cc1 (stereo not given) | inactive | 
31 | N#Cc1c(N2CCCCC2)nc(N)c2c(N)nc(SCC(=O)O)cc12 | 39.8 µM (active) | 
32 | O=C(c1ccc(Br)o1)N1CCN(CCOc2ccccc2)CC1 | inactive | 
33 | COc1ccc(S(=O)(=O)NC(C)c2ccccc2)cc1C(=O)N1CCCCC1 (stereo not given) | inactive | 
34 | COCCn1c(=O)c(CCc2ccccc2)nc2cncnc21 | inactive | 
35 | Oc1ccc(-c2c(-c3ccccc3)nn3c(C(F)(F)F)cc(C(F)(F)F)nc23)cc1 |  | -10.8% [at 12 µM] (inactive)
36 | COc1c(O)cc2oc(-c3ccc(O)c(O)c3)cc(=O)c2c1O | 5.01 µM (active) and 752 nM (active) | 
37 | COc1cc2nc(C#Cc3nc4cc(OC)c(OC)cc4[nH]3)[nH]c2cc1OC | inactive | 
38 | CCC(=O)Nc1cccc(C2=NOC3(C2)C[C@@H](C(N)=O)N(C(=O)c2cc([N+](=O)[O-])cc([N+](=O)[O-])c2C)C3)c1 (stereo not given in full) | inactive | 
39 | CCOc1ccccc1/C=c1\sc2nc(-c3ccco3)nn2c1=O | 89.1 µM (active) | 
40 | C/C=C/C=N/NC(=O)c1ccncc1 |  | -3.32% [at 19.4 µM] (inactive)
41 | CSc1nnc(SCc2nc3sc(C(=O)O)c(C)c3c(=O)[nH]2)s1 | 25.1 µM (active) | 
42 | Oc1c(C(c2ccccc2Cl)N2CCOCC2)sc2nc(-c3ccco3)nn12 (stereo not given) | inactive | 
43 | Cc1cnc(CNc2cc(-c3c(C)noc3C)ncn2)cn1 | inactive | 
44 | C=COC(=O)N1CCN(/[N+]([O-])=N/Oc2ccc([N+](=O)[O-])cc2[N+](=O)[O-])CC1 | inactive | 

Row | Molecule | Potency | activity, negative = inhibition
45 | CC(C)NC(=O)/C(C#N)=C\c1ccc(N(C)C)c(Br)c1 | inactive | 
46 | COc1cccc(Cn2c(=O)cnc3cncnc32)c1 | inactive | 
47 | COc1ccc(-c2oc3ncnc(NCCCO)c3c2-c2ccc(OC)cc2)cc1 | inactive | 
48 | CC(=O)Nc1ccc(NC(=O)C2CCCN2S(=O)(=O)c2cccc(C(F)(F)F)c2)cc1 (stereo not given) | inactive | 
49 | NC[C@@H]1O[C@H](O[C@@H]2[C@H](O[C@@H]3O[C@H](CO)[C@@H](COC[C@H]4O[C@@H](CN)[C@@H](O)[C@@H](O)[C@@H]4N)[C@@H]3O)[C@@H](O)[C@@H](N)C[C@H]2N)[C@@H](N)[C@H](O)[C@@H]1O |  | -0.462% [at 12 µM] (inactive)
50 | COc1ccccc1CNc1ncncc1-c1cccc(NS(C)(=O)=O)c1 | inactive | 
51 | OCCNc1ncnc2oc(-c3ccco3)c(-c3ccco3)c12 | 11.2 µM (active) | 
52 | C=C1C(=O)C23C(O)C1CCC2[C@]12COC3(O)C(O)C1C(C)(C)CC[C@H]2O (stereo not given in full) | inactive | 
53 | Cc1ccc(N=C2NC(=O)/C(=C/C=C/c3ccco3)S2)cc1C | 28.2 µM (active) | 
54 | CC(C)C(NS(=O)(=O)c1ccc(-c2ccc(Br)cc2)cc1)C(=O)O (stereo not given) | inactive | 
55 | CC(C)(C)n1ncc2c(=O)n(Cc3ccc(C(=O)c4ccccc4)cc3)cnc21 | inactive | 
56 | COc1cc(OC)c2c(c1Cl)OC1(C2=O)C(O)=CC(=O)CC1C (stereo not given) | inactive | 
57 | COc1cccc(Nc2ncc3ncc(=O)n(C4CC4)c3n2)c1 | inactive | 
58 | CCn1ccnc1C[C@@H]1COc2ccccc2O1 |  | -7.82% [at 19.4 µM] (inactive)
59 | CC(C)C1N=C2c3ccccc3N=C(SCC(=O)c3ccc(O)c(O)c3)N2C1=O (stereo not given) | 20 µM (active) | 
60 | COc1cc(NC(=O)c2cc3ccc4cccnc4c3[nH]2)cc(OC)c1OC | inactive | 
61 | CC1=C(/C=C/C(C)=C/C=C/C(C)=C/C=C/C=C(C)/C=C/C=C(C)/C=C/C(=O)[C@]2(C)C[C@@H](O)CC2(C)C)C(C)(C)C[C@H](O)C1 | inactive | 
62 | COc1ccc(-c2nc3cnc(OC)nc3n(Cc3ccc(F)cc3)c2=O)cc1 | inactive | 
63 | CCOc1n[nH]c(-c2ccccc2)n1 | inactive | 
64 | Cc1ccc(C(=O)O)cc1-c1ccc(/C=C2\SC(=O)N(CC(=O)Nc3ccc4c(c3)OCO4)C2=O)o1 | 28.2 µM (active) | 
65 | COc1c(O)c2c(=O)cc(OC)c3c4c(OC)cc(=O)c5c(O)c(OC)c6c(c(c1C[C@@](C)(O)[C@H]6C(C)=O)c23)c54 |  | -7.61% [at 60.1 µM] (inactive)
66 | Cc1ccc(CNC(=O)CSC2=Nc3ccccc3C3=NC(C)C(=O)N23)cc1 (stereo not given) | inactive | 

Row | Molecule | Potency | activity, negative = inhibition
67 | O=C(CSc1nc2ccccc2c(=O)[nH]1)Nc1nc(-c2ccc(Br)cc2)cs1 | 20 µM (active) | 
68 | COc1cccc(-c2cc(=O)c3cc(NC(=O)c4ccc(C)cc4)ccc3[nH]2)c1 | inactive | 
69 | COc1ccc(S(=O)(=O)N2CCN(CC(=O)N3CCOCC3)CC2)cc1OC | inactive | 
70 | COc1ccc(OC)c2sc(N3CCN(C(=O)C4COc5ccccc5O4)CC3)nc12 (stereo not given) | inactive | 
71 | Nc1ccc(/C=C/c2ccnc3ccccc23)c([N+](=O)[O-])c1 | inactive | 
72 | Cc1c(C)n(Cc2ccc(Cl)cc2)c2ccc(C(=O)N3CCN(c4ccccc4F)CC3)cc12 | inactive | 
73 | Cc1nc2cnc(N3CCN(C)CC3)nc2n(CCC#N)c1=O | inactive | 
74 | S=c1[nH]c(=S)c2n[nH]nc2[nH]1 | inactive | 
75 | COc1ccccc1CCn1c(=O)c(-c2cn(C)c3ccccc23)nc2cncnc21 | inactive | 
76 | CCOC(OCC)OCC |  | 11.2% [at 60.1 µM] (inactive)
77 | FC(F)(F)c1ccccc1-c1cc(NCc2ccccc2)ncn1 |  | -1.26% [at 60.1 µM] (inactive)
78 | COc1cccc(NC(=O)COC(=O)/C=C/c2ccco2)c1 | 79.4 µM (active) | 
79 | COc1ccc(OC)c(NC(=O)/C=C/c2ccc(C)o2)c1 | inactive | 
80 | O=C(O)c1c(Br)c(Br)c(Br)c(Br)c1C1c2ccc(O)cc2Oc2cc(O)ccc21 | 1.12 µM (active) | 
81 | O=C(NC(=S)Nc1ncccn1)c1ccccc1Br | inactive | 
82 | O=c1c(-c2ccc(F)c(F)c2)nc2cncnc2n1-c1ccccc1 | inactive | 
83 | Nc1nc2c(ncn2[C@@H]2O[C@H](COP(=O)(O)OP(=O)(O)OP(=O)(O)O)[C@@H](O)C2O)c(=O)[nH]1 (stereo not given in full) |  | -4.75% [at 19.4 µM] (inactive)
84 | O=C(Nc1ccc([N+](=O)[O-])cc1)c1cnn2c1NC(=C1CC1)C=C2C(F)F | inactive | 
85 | O=c1cc(-c2ccc(O)cc2)oc2c(-c3cc(-c4cc(=O)c5c(O)cc(O)cc5o4)ccc3O)c(O)ccc12 | 26.7 µM (active) | 
